# Measurements: PubChem BioAssay (NCI)
# The panel holds about 79,000 compounds, 15% with a hit somewhere; the sample as a whole holds those more often. A number with no mark means an inactive call. Active and inactive are the calls of the source. Cut-off read from the data, not from the text of the source: active = growth inhibition above about 70%; inactive = the rest.
# Legend:
# [1] = NCI Yeast Anticancer Drug Screen. Data for the rad52 strain (AID 147);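 note: 0% = growth of vehicle-treated control cultures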; settings: S. cerevisiae rad52 mutant growth inhibition, hits give high values
# How it was run: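 Yeast strain carrying a DNA damage repair alteration was exposed to test compounds. Growth inhibition was measured relative to vehicle-treated controls.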
# [2] = NCI Yeast Anticancer Drug Screen. Data for the wt1 strain (AID 149);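 note: 0% = growth of vehicle-treated wt1 cultures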; settings: S. cerevisiae wt1 strain (SPY 50644) growth inhibition, hits give high values
# How it was run: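 The wt1 strain was treated with compounds, and growth was compared with vehicle-treated cultures to give inhibition.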
# [3] = NCI Yeast Anticancer Drug Screen. Data for the rad50EPP+ strain (AID 151);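 note: 0% = growth of vehicle-treated control cultures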; settings: S. cerevisiae rad50 mutant strain, hits give high values
# How it was run: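 Yeast strain carrying rad50 alteration (rad50EPP+) exposed to compounds; growth inhibition measured relative to vehicle-treated controls.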
# [4] = NCI Yeast Anticancer Drug Screen. Data for the rad50 strain (AID 155);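 note: 0% = growth of vehicle-only cultures of the same strain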; settings: S. cerevisiae rad50 strain growth inhibition, hits give high values
# How it was run: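 Cells are treated with compound, grown, and their growth is then scored against vehicle-only cultures of the same repair-deficient yeast strain.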
# [5] = NCI Yeast Anticancer Drug Screen. Data for the mec2-1 strain (AID 157); settings: S. cerevisiae mec2-1 strain, hits give high values
# How it was run: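 mec2-1 yeast strain, carrying an alteration in DNA damage repair or cell cycle control, was exposed to compounds; growth inhibition was measured relative to vehicle-treated controls.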
# [6] = NCI Yeast Anticancer Drug Screen. Data for the rad14 strain (AID 159);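 note: 0% = growth of vehicle-treated control cultures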; settings: S. cerevisiae rad14 strain growth inhibition, hits give high values
# How it was run: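 Readout: yeast growth inhibition, referenced to vehicle-only cultures. Strain bears a defined alteration in DNA damage repair.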
# [7] = NCI Yeast Anticancer Drug Screen. Data for the sgs1 mgt1 strain (AID 161);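 note: 0% = growth of cultures given vehicle only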; settings: S. cerevisiae sgs1 mgt1 strain, hits give high values
# How it was run: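 Growth of a repair-deficient yeast mutant was monitored after compound treatment and expressed as inhibition relative to vehicle-treated cultures.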
# [8] = NCI Yeast Anticancer Drug Screen. Data for the CLN2oe strain (AID 163);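 note: 0% = growth of vehicle-only control cultures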; settings: S. cerevisiae CLN2oe strain, hits give high values
# How it was run: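 Yeast cells carrying a defined cell-cycle control alteration were exposed to test compounds. Growth inhibition was scored against vehicle-treated control cultures.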
# [9] = NCI Yeast Anticancer Drug Screen. Data for the cln2 rad14 strain (AID 165);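 note: 0% = growth equal to vehicle treated cultures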; settings: S. cerevisiae cln2 rad14 strain, hits give high values
# How it was run: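 Yeast carrying cln2 and rad14 alterations (cell cycle control and DNA damage repair) were exposed to compounds. Growth inhibition was measured against vehicle-treated controls.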
# [10] = NCI Yeast Anticancer Drug Screen. Data for the bub3 strain (AID 167); settings: S. cerevisiae bub3 mutant strain, hits give high values
# How it was run: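 Part of a panel of yeast mutants defective in DNA damage repair or cell cycle regulation. Each strain is grown with compound, and inhibition is calculated relative to solvent-treated cultures.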
# [11] = NCI Yeast Anticancer Drug Screen. Data for the wt2 strain (AID 169);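 note: 0% = growth of vehicle-treated yeast cultures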; settings: S. cerevisiae wt2 strain growth inhibition, hits give high values
# How it was run: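 Yeast cells were exposed to test compounds, and growth inhibition was measured relative to vehicle-treated controls.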
# [12] = NCI Yeast Anticancer Drug Screen. Data for the mlh1 strain (AID 171);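 note: 0% = growth of vehicle-treated control cultures of the same strain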; settings: S. cerevisiae mlh1 strain growth inhibition, hits give high values
# How it was run: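 Yeast carrying a defined genetic alteration in DNA damage repair or cell cycle control were exposed to test compounds. Growth inhibition was measured relative to vehicle-treated controls.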
# [13] = NCI Yeast Anticancer Drug Screen. Data for the sgs1 strain (AID 173);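 note: 0% = growth of vehicle-only control cultures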; settings: S. cerevisiae sgs1 mutant, hits give high values
# How it was run: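 Yeast mutant strains carrying defined defects in DNA damage repair or cell cycle control were exposed to test compounds. Growth inhibition was scored against vehicle-treated controls.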
# [14] = NCI Yeast Anticancer Drug Screen. Data for the mlh1 rad18 strain (AID 175); settings: S. cerevisiae mlh1 rad18 strain growth inhibition, hits give high values
# How it was run: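 Growth inhibition of the yeast strain was measured after compound exposure and expressed relative to vehicle-treated controls. The strain carries defined defects in DNA damage repair.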
# [15] = NCI Yeast Anticancer Drug Screen. Data for the rad18 strain (AID 177); settings: S. cerevisiae rad18 mutant growth inhibition, hits give high values
# How it was run: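 Yeast carrying a defined DNA damage repair alteration were exposed to compounds. Growth inhibition was expressed relative to vehicle-treated controls.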
# [16] = at 5.0 µM (retest, dose inferred, filed as 0.5)
# [17] = at 50.0 µM (retest, dose inferred, filed as 5.0)
smiles,measurement,setting,value
O=C(/C=C\c1ccc([N+](=O)[O-])o1)Nc1ccc(Cl)cc1,growth inhibition,[1]; at 1.2 µM,69%
same,growth inhibition,[1]; at 3.7 µM,96% (active)
same,growth inhibition,[1]; at 11.0 µM,98% (active)
same,growth inhibition,[1]; at 33.0 µM,98% (active)
same,growth inhibition,[1]; at 100.0 µM,97% (active)
same,growth inhibition,[2]; at 1.2 µM,6%
same,growth inhibition,[2]; at 3.7 µM,50%
same,growth inhibition,[2]; at 11.0 µM,97% (active)
same,growth inhibition,[2]; at 33.0 µM,98% (active)
same,growth inhibition,[2]; at 100.0 µM,98% (active)
same,growth inhibition,[3]; at 1.2 µM,52%
same,growth inhibition,[3]; at 3.7 µM,69%
same,growth inhibition,[3]; at 11.0 µM,83% (active)
same,growth inhibition,[3]; at 33.0 µM,91% (active)
same,growth inhibition,[3]; at 100.0 µM,84% (active)
same,growth inhibition,[4]; at 1.2 µM,38%
same,growth inhibition,[4]; at 3.7 µM,82% (active)
same,growth inhibition,[4]; [16],24%
same,growth inhibition,[4]; at 11.0 µM,97% (active)
same,growth inhibition,[4]; at 33.0 µM,97% (active)
same,growth inhibition,[4]; [17],54%
same,growth inhibition,[4]; at 50.0 µM,90.1% (active)
same,growth inhibition,[4]; at 100.0 µM,96% (active)
same,growth inhibition,[5]; at 1.2 µM,4%
same,growth inhibition,[5]; at 3.7 µM,19%
same,growth inhibition,[5]; [16],23%
same,growth inhibition,[5]; at 11.0 µM,63%
same,growth inhibition,[5]; at 33.0 µM,91% (active)
same,growth inhibition,[5]; [17],55%
same,growth inhibition,[5]; at 50.0 µM,27.5%
same,growth inhibition,[5]; at 100.0 µM,95% (active)
same,growth inhibition,[6]; at 1.2 µM,21%
same,growth inhibition,[6]; at 3.7 µM,70% (active)
same,growth inhibition,[6]; at 11.0 µM,91% (active)
same,growth inhibition,[6]; at 33.0 µM,94% (active)
same,growth inhibition,[6]; at 100.0 µM,96% (active)
same,growth inhibition,[7]; [16],63%
same,growth inhibition,[7]; [17],84% (active)
same,growth inhibition,[7]; at 50.0 µM,90% (active)
same,growth inhibition,[8]; at 1.2 µM,-4%
same,growth inhibition,[8]; at 3.7 µM,30%
same,growth inhibition,[8]; at 11.0 µM,73% (active)
same,growth inhibition,[8]; at 33.0 µM,76% (active)
same,growth inhibition,[8]; at 100.0 µM,61%
same,growth inhibition,[9]; [16],14%
same,growth inhibition,[9]; [17],31%
same,growth inhibition,[9]; at 50.0 µM,35.1%
same,growth inhibition,[10]; at 1.2 µM,0%
same,growth inhibition,[10]; at 3.7 µM,24%
same,growth inhibition,[10]; [16],6%
same,growth inhibition,[10]; at 11.0 µM,82% (active)
same,growth inhibition,[10]; at 33.0 µM,78% (active)
same,growth inhibition,[10]; [17],42%
same,growth inhibition,[10]; at 50.0 µM,10.4%
same,growth inhibition,[10]; at 100.0 µM,96% (active)
same,growth inhibition,[11]; at 1.2 µM,28%
same,growth inhibition,[11]; at 3.7 µM,87% (active)
same,growth inhibition,[11]; at 11.0 µM,99% (active)
same,growth inhibition,[11]; at 33.0 µM,99% (active)
same,growth inhibition,[11]; at 100.0 µM,98% (active)
same,growth inhibition,[12]; at 1.2 µM,1%
same,growth inhibition,[12]; at 3.7 µM,46%
same,growth inhibition,[12]; at 11.0 µM,94% (active)
same,growth inhibition,[12]; at 33.0 µM,93% (active)
same,growth inhibition,[12]; at 100.0 µM,97% (active)
same,growth inhibition,[13]; at 1.2 µM,81% (active)
same,growth inhibition,[13]; at 3.7 µM,94% (active)
same,growth inhibition,[13]; at 11.0 µM,98% (active)
same,growth inhibition,[13]; at 33.0 µM,98% (active)
same,growth inhibition,[13]; at 100.0 µM,95% (active)
same,growth inhibition,[14]; [16],88% (active)
same,growth inhibition,[14]; [17],86% (active)
same,growth inhibition,[14]; at 50.0 µM,92.8% (active)
same,growth inhibition,[15]; at 1.2 µM,95% (active)
same,growth inhibition,[15]; at 3.7 µM,97% (active)
same,growth inhibition,[15]; at 11.0 µM,97% (active)
same,growth inhibition,[15]; at 33.0 µM,97% (active)
same,growth inhibition,[15]; at 100.0 µM,93% (active)
CN(C)CC1CCCc2ccccc2C1=O (stereo not drawn),growth inhibition,[1]; at 1.2 µM,-43%
same,growth inhibition,[1]; at 3.7 µM,-39%
same,growth inhibition,[1]; at 11.0 µM,-41%
same,growth inhibition,[1]; at 33.0 µM,2%
same,growth inhibition,[1]; at 100.0 µM,76% (active)
same,growth inhibition,[2]; at 1.2 µM,1%
same,growth inhibition,[2]; at 3.7 µM,-11%
same,growth inhibition,[2]; at 11.0 µM,-1%
same,growth inhibition,[2]; at 33.0 µM,9%
same,growth inhibition,[2]; at 100.0 µM,53%
same,growth inhibition,[3]; at 1.2 µM,6%
same,growth inhibition,[3]; at 3.7 µM,-4%
same,growth inhibition,[3]; at 11.0 µM,26%
same,growth inhibition,[3]; at 33.0 µM,76% (active)
same,growth inhibition,[3]; at 100.0 µM,97% (active)
same,growth inhibition,[4]; at 1.2 µM,-5%
same,growth inhibition,[4]; at 3.7 µM,-2%
same,growth inhibition,[4]; [16],-14%
same,growth inhibition,[4]; at 11.0 µM,5%
same,growth inhibition,[4]; at 33.0 µM,41%
same,growth inhibition,[4]; [17],40%
same,growth inhibition,[4]; at 50.0 µM,66.2%
same,growth inhibition,[4]; at 100.0 µM,91% (active)
same,growth inhibition,[5]; at 1.2 µM,-4%
same,growth inhibition,[5]; at 3.7 µM,-12%
same,growth inhibition,[5]; [16],-11%
same,growth inhibition,[5]; at 11.0 µM,-7%
same,growth inhibition,[5]; at 33.0 µM,20%
same,growth inhibition,[5]; [17],-2%
same,growth inhibition,[5]; at 50.0 µM,23.4%
same,growth inhibition,[5]; at 100.0 µM,85% (active)
same,growth inhibition,[6]; at 1.2 µM,-6%
same,growth inhibition,[6]; at 3.7 µM,-13%
same,growth inhibition,[6]; at 11.0 µM,3%
same,growth inhibition,[6]; at 33.0 µM,12%
same,growth inhibition,[6]; at 100.0 µM,81% (active)
same,growth inhibition,[7]; [16],-1%
same,growth inhibition,[7]; [17],22%
same,growth inhibition,[7]; at 50.0 µM,50.3%
same,growth inhibition,[8]; at 1.2 µM,-7%
same,growth inhibition,[8]; at 3.7 µM,1%
same,growth inhibition,[8]; at 11.0 µM,22%
same,growth inhibition,[8]; at 33.0 µM,14%
same,growth inhibition,[8]; at 100.0 µM,89% (active)
same,growth inhibition,[9]; [16],-10%
same,growth inhibition,[9]; [17],20%
same,growth inhibition,[9]; at 50.0 µM,5.05%
same,growth inhibition,[10]; at 1.2 µM,24%
same,growth inhibition,[10]; at 3.7 µM,23%
same,growth inhibition,[10]; [16],-25%
same,growth inhibition,[10]; at 11.0 µM,19%
same,growth inhibition,[10]; at 33.0 µM,28%
same,growth inhibition,[10]; [17],40%
same,growth inhibition,[10]; at 50.0 µM,32.3%
same,growth inhibition,[10]; at 100.0 µM,95% (active)
same,growth inhibition,[11]; at 1.2 µM,-32%
same,growth inhibition,[11]; at 3.7 µM,-31%
same,growth inhibition,[11]; at 11.0 µM,-36%
same,growth inhibition,[11]; at 33.0 µM,-1%
same,growth inhibition,[11]; at 100.0 µM,76% (active)
